This note sets out measurements from PubChem BioAssay AID493056 (National Center for Advancing Translational Sciences (NCATS), 2011).

Molecules are shown by their SMILES. Screen size: about 360,000 compounds; about 2,400 (0.67%) were called active. This is one part of a sample in which actives are shown more often than they occur. Unmarked numbers belong to inactive results. No stated cut-off is given here; in the data, active means enhancement above about 30%; inactive means the rest.

Chain of Thyrotropin-releasing hormone receptor (Homo sapiens) (P34981 whole entry, looked up): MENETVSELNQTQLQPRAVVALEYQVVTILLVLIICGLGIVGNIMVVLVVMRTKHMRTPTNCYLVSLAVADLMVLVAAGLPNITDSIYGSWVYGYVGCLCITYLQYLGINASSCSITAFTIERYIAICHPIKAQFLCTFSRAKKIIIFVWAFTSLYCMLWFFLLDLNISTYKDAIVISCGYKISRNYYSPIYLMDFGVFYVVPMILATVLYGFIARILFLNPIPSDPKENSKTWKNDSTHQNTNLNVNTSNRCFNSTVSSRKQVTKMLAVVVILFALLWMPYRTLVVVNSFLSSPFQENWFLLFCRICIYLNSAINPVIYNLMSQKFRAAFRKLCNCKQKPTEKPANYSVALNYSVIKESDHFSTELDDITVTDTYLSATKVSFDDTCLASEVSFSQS

The target in the assay is Thyrotropin-releasing hormone receptor (Homo sapiens) (UniProt P34981). Put plainly: qHTS for Small Molecule Agonists and Allosteric Enhancers of Human TRH Receptor: Primary Screen for Enhancers. Further: 0% is about no effect. As to conditions: TRHR cells, fluo-8 calcium fluorescence, EC20 TRH enhancement; at 2 µM; stronger effect = higher value. In outline:
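TRHR-expressing cells loaded with fluo-8 calcium dye were read kinetically (ex 480/em 530) during compound addition, then stimulated with an EC20 of TRH (10 nM final). Enhancement of the Gq-mediated intracellular calcium response was scored.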
Turning to `O=S(=O)(c1ccc2c(c1)OCCCO2)N1CCN(S(=O)(=O)c2c(F)cccc2F)CC1`, the enhancement was 2.65%.

Turning to `CCOCCCNC(=O)c1c(NC(=O)c2nc(SC)ncc2Cl)sc2c1CCCC2`, the enhancement is 6.4%.

On to `COc1ccc(NC(=O)C2CCN(c3ccc(Sc4ccc(C)cc4)nn3)CC2)c(OC)c1`, for which the enhancement is 7.96%.

On to `CCOc1ccc(NC(=O)CSc2c3c(nc4ccccc24)CCCC3)cc1`, for which the enhancement was -3.93%.

As for `COc1ccc(-c2ccc(=O)n(CC(=O)Nc3ccc(Br)cc3F)n2)cc1`, the enhancement is 5.81%.

On to `COc1ccc(NC(=O)CSc2nc(C)cs2)cc1`, for which the enhancement is 33.7% (active).

Turning to `Cc1ccc(C)c(NC(=O)CCC(=O)NNC(=O)c2cccs2)c1`, the enhancement was 30% (active).

`Cc1nnc(N2CCCC(C(=O)NCCN(C)C)C2)c2nn(-c3ccccc3)c(C)c12` (stereo not drawn): the enhancement was 1.94%.

For `CCOC(=O)c1sc(NC(=O)CSc2nc(O)c(Cc3ccccc3)c(=O)[nH]2)nc1C`, the enhancement was 0.15%.

Regarding `CN(C(=O)CSc1nnc(Nc2ccccc2)s1)C1CCS(=O)(=O)C1` (stereo not drawn), the enhancement is 51.4% (active).

As to `COc1cc(CNCCSc2nnnn2C)ccc1OCc1ccc(Cl)cc1Cl`, the enhancement is 1.67%.

Consider `CC(NC(=O)c1ccc(N2CCNCC2)c([N+](=O)[O-])c1)C12CC3CC(CC(C3)C1)C2` (stereo not drawn), for which the enhancement is 31.1% (active).

Take `COc1ccc(CCNC(=O)c2cnc3sc(N4CCCCCC4)nn3c2=O)cc1OC`: the enhancement was 7.34%.

On to `COc1cc(OC)cc(C(=O)Nc2ccc3nc(Nc4cccc(C(F)(F)F)c4)cc(C)c3c2)c1`, for which the enhancement was -5.96%.

With `Cc1cccc(Cn2c(CN3CCC(C(=O)NCc4ccccc4Cl)CC3)cc3ccccc32)c1`, the enhancement is -3.11%.

For `CCOc1ncccc1C(=O)OCC(=O)NC1CC1`, the enhancement was 6.62%.

On to `Cc1ccc(OC(=O)CSc2nnc(-c3cccs3)o2)cc1`, for which the enhancement is -4.22%.

As to `N#Cc1ccccc1Cn1cnc2nc3c(cc2c1=O)CCCC3`, the enhancement was 2.65%.

Regarding `O=C1NC(c2cc3c(cc2Cl)OCO3)Oc2ccccc21` (stereo not drawn), the enhancement was 5.25%.

As to `CCOc1ccc(NC(=O)COc2ccc(C(=O)NC3CCCc4ccccc43)cc2OC)cc1` (stereo not drawn), the enhancement was 3.25%.

`O=C(COc1ccccc1Cl)N1CCCCCCC1`: the enhancement is -0.869%.

In the case of `O=S(=O)(c1ccc2c(c1)OCCO2)N1CCN(S(=O)(=O)c2cc(F)ccc2F)CC1`, the enhancement is 6.77%.

Take `O=S(=O)(c1ccc(Br)cc1)c1nc(-c2ccccc2)oc1NCc1cccnc1`: the enhancement was 31.2% (active).

In the case of `Cc1ccc(NC(=O)CN2c3ccccc3S(=O)(=O)c3ccccc32)cc1F`, the enhancement is 10.5%.

`Cc1ccc(Cn2c(CCCNC(=O)C3CCCCC3)nc3ccccc32)cc1`: the enhancement is -17%.

Regarding `CCc1ccc(NC(=O)c2cc(S(=O)(=O)NC3CCCCCC3)ccc2F)cc1`, the enhancement was 3.53%.

Regarding `CSc1ncc(C(=O)NCc2ccccc2Cl)c(C(F)(F)F)n1`, the enhancement was -4.14%.

Regarding `O=C(CNC(=O)c1ccccc1)OC(C(=O)Nc1cc([N+](=O)[O-])ccc1F)c1ccccc1` (stereo not drawn), the enhancement was -0.946%.

Regarding `NC(N)=Nc1nc(-c2ccccc2)c2cc(Cl)ccc2n1`, the enhancement is 48.4% (active).

Regarding `O=C(/C=C/c1ccc(Cl)c([N+](=O)[O-])c1)c1cccnc1`, the enhancement is 36.2% (active).

As to `COc1ccccc1-c1cc2nc(C)c(CCC(=O)O)c(C)n2n1`, the enhancement is 5.74%.

`Cc1n[nH]c(C)c1S(=O)(=O)N1CCCC(C(=O)NCC2COc3ccccc3O2)C1` (stereo not drawn): the enhancement was -5.61%.

For `Cc1cccn2c(=O)c3cc(C(=O)NC4CCCCC4)sc3nc12`, the enhancement was 44.3% (active).

Turning to `O=C(Nc1ccccc1N1CCN(C(=O)c2ccccc2)CC1)c1ccco1`, the enhancement is 7.38%.

On to `O=C(c1ccc2c(c1)N(Cc1ccccc1F)C(=O)c1ccccc1S2(=O)=O)N1CCOCC1`, for which the enhancement was 16.1%.

As for `C/C(=N/OC(=O)c1ccc(Br)cc1)c1ccc(C)cc1`, the enhancement was 61.7% (active).

Turning to `Cc1cc(NS(=O)(=O)c2ccc3oc(=O)c4ncn(C)c4c3c2)ccc1Br`, the enhancement is -12.1%.

As for `Cc1ccc(C(=O)Cn2cccn2)cc1`, the enhancement was -2.28%.

Consider `COc1ccc(NC(=O)c2sc3nc(-c4cc5cccc(OC)c5oc4=O)[nH]c(=O)c3c2C)cc1`, for which the enhancement was 8.15%.

Take `CCC(C)NC(=O)c1ccc(NC(=O)CC2SC(N3CCCCC3)=NC2=O)cc1` (stereo not drawn): the enhancement was -8.07%.

`COc1ccc(C(=O)COC(=O)CNC(=O)c2cccs2)cc1Br`: the enhancement is 2.56%.

On to `Cc1ccc(S(=O)(=O)c2nnn3c2nc(N2CCN(c4ccccc4F)CC2)c2cc(Cl)ccc23)cc1C`, for which the enhancement was 15.1%.

As to `Cc1ccc2oc3c(c(=O)c2c1)C(c1ccc([N+](=O)[O-])cc1)N(CCCN1CCOCC1)C3=O` (stereo not drawn), the enhancement was -0.734%.

For `CCc1nn(CC(=O)N2CCN(c3ccc(Cl)cc3)CC2)c(=O)c2cc3occc3n12`, the enhancement was 3.41%.

As for `COc1c(Cl)cc(C(=O)N(Cc2ccccc2F)C2CCS(=O)(=O)C2)cc1Cl` (stereo not drawn), the enhancement is 34% (active).

Consider `COc1ccc(-c2c3c(=O)n(C)c(=O)n(C)c3c3c(C)nc4ccccc4n23)cc1`, for which the enhancement is -1.08%.

Regarding `CCOc1ccc(NC(=O)C2CCN(S(=O)(=O)c3cc(-c4noc(C)n4)ccc3C)CC2)cc1`, the enhancement is 0.0598%.

In the case of `Cc1c(CNC2CCCCC2)c(C(=O)O)c(C)n1Cc1cccc(Cl)c1`, the enhancement was -4.62%.

As to `CCCn1c2ccccc2c2cnn(CC(=O)NCCCOC(C)C)c(=O)c21`, the enhancement is 10.8%.

With `Cc1nn(CC(=O)NCCc2ccccc2)c(=O)c2c1sc1ccccc12`, the enhancement is -4.11%.

As for `NS(=O)(=O)c1cccc(NC(=O)CSc2nc3ccccc3n2-c2ccccc2)c1`, the enhancement is 41.7% (active).

Regarding `Cc1cc(C)cc(Nc2ncnc3onc(-c4ccc(F)cc4)c23)c1`, the enhancement is 5.09%.

Take `Cc1ccccc1-n1nc(C)c2cc(C(=O)NC3CC3)sc21`: the enhancement was -3%.

Turning to `O=C(CC1SC(N2CCCC2)=NC1=O)Nc1ccc(C(=O)NCCc2ccc(F)cc2)cc1` (stereo not drawn), the enhancement is 33.4% (active).

As to `CC(C)c1nnc(NC(=O)CCC(=O)N2CCN(c3cccc(Cl)c3)CC2)s1`, the enhancement is 44.3% (active).

In the case of `Cc1ccc(C2CCN(C(=O)c3cnn(-c4ccccc4Cl)c3C3CCN(C(=O)OC(C)(C)C)CC3)C2)cc1` (stereo not drawn), the enhancement was 3.84%.

As for `Cc1cc(C)n(S(=O)(=O)c2cccc([N+](=O)[O-])c2)n1`, the enhancement is -7.84%.

In the case of `COc1cccc(NC(=O)c2csnn2)c1`, the enhancement is 1.76%.
